Reference: PubChem BioAssay AID1851 (National Center for Advancing Translational Sciences (NCATS), 2009)
The campaign covered roughly 16,000 compounds. About 5,100 (32%) were called active. Inconclusive results (about 25%) are left out. The call rests on the fitted dose curve; in most records, active means well fitted curve in the direction sought with a large enough effect; inconclusive means small, poorly fitted or top-dose-only effect, or effect the other way; inactive means no such curve, though single readings can be large or run the other way. The list shows a part of the results.
On the % scale 0 is the no-effect control and ±100 the full control effect.

These molecules were tested against Cytochrome P450 3A4 (Homo sapiens) (UniProt P08684) (assay: Cytochrome panel assay with activity outcomes). Conditions: recombinant CYP, pro-luciferin dealkylation, luminescence, p450-cyp3a4; series mostly up to 57.1 µM.
Sequence of Cytochrome P450 3A4 (Homo sapiens) (P08684 whole entry, looked up): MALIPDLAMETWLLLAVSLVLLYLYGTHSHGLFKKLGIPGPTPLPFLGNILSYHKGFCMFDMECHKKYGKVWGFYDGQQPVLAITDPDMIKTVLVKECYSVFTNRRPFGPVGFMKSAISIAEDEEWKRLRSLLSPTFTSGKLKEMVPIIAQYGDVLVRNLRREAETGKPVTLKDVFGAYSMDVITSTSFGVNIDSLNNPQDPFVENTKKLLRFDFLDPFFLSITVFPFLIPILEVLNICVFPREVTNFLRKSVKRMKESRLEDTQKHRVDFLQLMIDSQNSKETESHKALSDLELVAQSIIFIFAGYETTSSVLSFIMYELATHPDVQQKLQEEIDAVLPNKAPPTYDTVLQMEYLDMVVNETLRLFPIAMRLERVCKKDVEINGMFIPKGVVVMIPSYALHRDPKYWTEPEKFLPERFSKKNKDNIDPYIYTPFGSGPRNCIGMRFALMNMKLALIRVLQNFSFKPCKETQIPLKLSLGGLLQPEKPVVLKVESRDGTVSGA
Description: The P450 gene superfamily is involved in the metabolism and clearance of xenobiotics. This assay used various human CYP P450 isozymes to measure the dealkylation of various pro-luciferin substrates to luciferin. The luciferin is then measured by luminescence after the addition of a luciferase detection reagent. Pro-luciferin substrate concentration in the assay was equal to its KM for its CYP P450 isozyme. Inhibitors and some substrates limit the production of luciferin, and decrease measured luminescence.
NCGC Assay Protocol Summary:
1, Reagent, 2 uL, Isozyme and Pro-Luciferin
2, Library compounds, 23 nl, 40 uM to 0.24 nM dilution series
3, Controls, 23 nl, Isozyme specific inhibitor
4, Reagent, 2 uL, NADPH regeneration solution
5, Incubation time, 60 min, Isozyme specific temperature
6, Reagent, 4ul, Detection reagent
7, Incubation time, 20 min, Isozyme specific temperature
8, Detection, 1 sec, ViewLux luminescent read
The luciferase-based P450-GloTM Screening Systems were obtained from Promega (Madison, WI) for CYP 1A2 (V9770), CYP 2C9 (V9790), CYP2 C19 (V9880), CYP 2D6 (V9890), and CYP 3A4 Luciferin-PPXE (V9910) and were adapted for 1,536-well microplates and an automated protocol. The control compounds furafylline for 1A2 (F124), sulfaphenazole for CYP 2C9 (S0758), ketoconazole for CYP 2C19 (K1003), quinidine for 2D6 (Q3625), and ketoconazole for 3A4 (K1003) were purchased from Sigma Aldrich (St. Louis, MO). Recombinant P450 enzymes were obtained from baculovirus constructs expressed in insect cells (BD/Gentest).
Medium-binding white solid Kalypsys plates used. Mixtures kept on ice. 1A2: 10 nM 1A2, 100 uM Luc-ME, 100 mM KPO4; 2C9: 10 nM 2C9, 100 uM Luc-H, 25 mM KPO4; 2C19: 5 nM 2C19, 10 uM Luc-H EGE, 50 mM KPO4; 2D6: 5 nM 2D6, 30 uM Luc-ME EGE, 100 mM KPO4; 3A4: 10 nM, 25 uM Luc-PPXE. All amounts are reflected in their final concentration, working concentration is 2x.
NADPH regeneration solution: 1.3 mM NADP+, 3.3 mM glucose-6-phosphate, 3.3 mM MgCl2, 0.4 U/mL glucose-6-phosphate dehydrogenase for all isozymes, 200 mM KPO4 for 3A4. Mixture prepared at RT but kept on ice during automated run.
RT incubation in auxilliary plate hotel for 1A2, 2D6, and 3A4; 37C for 2C9 and 2C19.
Keywords: P450, CYP1A2, CYP2C19, CYP2C9, CYP2D6, CYP3A4, Luciferase, MLSMR, MLSCN, NIH Roadmap, qHTS, NCGC
In the case of `CCCS(=O)(=O)N1CCCC(C(=O)NCCCOC(C)C)C1` (stereo unspecified), the AC50 is reported as “inactive”.
In the case of `COc1ccc(O[C@H]2C=C[C@@H](c3ccccc3)O[C@H]2COC(=O)CC/C(C)=N/OCC[C@@H]2C=C[C@H](OC(C)=O)[C@H](COC(C)=O)O2)cc1`, the AC50 is reported as 3.98 µM (active).
`COc1ccc(Cl)cc1NC(=O)NCCCl` was tested, and the AC50 was “inactive”.
For `COCC(=O)N1CCC2(CCCN(Cc3ccccc3)C2)CC1`, the AC50 was “inactive”.
For `CCn1c(SCC(=O)c2ccc(OC)cc2)nnc1C1CC1`, the AC50 was 22.4 µM (active).
`CCCNC(=O)Nc1ccc2c(c1)nc(C)n2C` was tested, and the AC50 was “inactive”.
With `c1ccc(CSc2nnc(-c3sccc3-n3cccc3)o2)cc1` the AC50 was 15.8 µM (active).
With `COc1cc(OC)c(NC(=S)Nc2cccc(C(C)=O)c2)cc1Cl` the AC50 was 5.01 µM (active).
In the case of `NS(=O)(=O)c1cc2c(cc1Cl)N[C@H](Cc1ccccc1)NS2(=O)=O`, the activity, negative = inhibition is reported as -18.4% [at 11.4 µM] (inactive).
In the case of `COc1ccc(-c2ccc(=N)n(CCCC(=O)O)n2)cc1`, the AC50 is reported as “inactive”.
With `Cn1c(=O)c2cc(S(=O)(=O)NCCC(=O)Nc3ccc(Cl)cc3)ccc2n(C)c1=O` the AC50 was “inactive”.
In the case of `CN1CCN(c2ncc3nc(-c4cccc(C#N)c4)c(=O)n(C)c3n2)CC1`, the AC50 is reported as “inactive”.
`O=[N+]([O-])c1ccc(Cl)c(/C=N/N2CCN(Cc3ccccc3)CC2)c1` was tested, and the AC50 was “inactive”.
`NCCNC(=O)c1ccc(Cl)cc1` was tested, and the AC50 was “inactive”.
`CC(=O)N1CCC2(CC1)CN(c1ccccn1)C2` was tested, and the AC50 was “inactive”.
In the case of `Cc1ccc(C(c2nnnn2CC2CCCO2)N2CCN(C(=O)c3ccco3)CC2)cc1` (stereo unspecified), the AC50 is reported as 3.55 µM (active).
For `O=C(CC(NS(=O)(=O)c1ccc(Cl)cc1)c1ccco1)NCc1ccco1` (stereo unspecified), the AC50 was 14.1 µM (active).
In the case of `Cc1ccc(CS(=O)(=O)CCC(=O)N2CCOCC2)cc1`, the AC50 is reported as “inactive”.
With `O=C(c1ccc([N+](=O)[O-])cc1)n1nc(-c2ccccc2)nc1NCc1ccccc1` the activity, negative = inhibition was 13.6% [at 2.29 µM] (inactive).
In the case of `COc1ccc(OC)c(NC(=O)CC(Cc2ccccc2OC)C(=O)O)c1` (stereo unspecified), the AC50 is reported as “inactive”.
With `CC(=O)N1CC(=O)N(OCc2ccccc2)C1c1ccc(Cl)cc1Cl` (stereo unspecified) the AC50 was 10 µM (active).
With `CC(=O)NCCNc1nc(-c2ccccc2C)nc2ccccc12` the AC50 was 5.01 µM (active).
In the case of `COc1ccc2[nH]cc(CCNc3ncncc3-c3ccccc3Cl)c2c1`, the AC50 is reported as 0.398 µM (active).
With `CC(C)Cc1ccc([C@H](C)C(=O)O)cc1` the AC50 was “inactive”.
`O=C(Oc1ccccc1)N1CCC2(CCCN(c3ccccn3)C2)CC1` was tested, and the AC50 was 25.1 µM (active).
`CN1CCN(C(=O)c2ccc3c(=O)n4c(nc3c2)CCCCC4)CC1` was tested, and the AC50 was “inactive”.
For `CC(C)NC(=O)N1CC[C@@]2(CCCN(C(=O)c3cc(C(F)(F)F)cc(C(F)(F)F)c3)C2)C1`, the AC50 was 15.8 µM (active).
For `Cc1ccccc1-c1cncnc1NCc1ccccc1`, the AC50 was 0.316 µM (active).
With `Cc1noc(C)c1-c1nccc(NCc2ccccc2)n1` the AC50 was 5.01 µM (active).
For `C[C@H](Oc1ccccc1)C(=O)N[C@@H]1C(=O)N2[C@@H]1SC(C)(C)[C@@H]2C(=O)O`, the AC50 was “inactive”.
In the case of `N/N=C1/CC(=O)NC(=O)N1`, the activity, negative = inhibition is reported as -21.1% [at 11.4 µM] (inactive).
For `Cc1ccc(-n2c(C)cc(C(=O)CSc3n[nH]c(N)n3)c2C)cc1`, the AC50 was 10 µM (active).
For `COc1ccc([N+](=O)[O-])cc1COc1ccc2c(-c3ccccc3)cc(=O)oc2c1`, the AC50 was “inactive”.
`COc1cccc(-c2ccc3ncnc(Nc4ccccc4)c3c2)c1` was tested, and the AC50 was 10 µM (active).
With `c1ccc(CN(CC2=NCCN2)c2ccccc2)cc1` the AC50 was “inactive”.
`CC(C)(C)c1nnc(NC(=O)NS(=O)(=O)c2ccccc2)s1` was tested, and the AC50 was “inactive”.
For `Cc1ccc([N+](=O)[O-])cc1NC(=S)NC(=O)C(C)(C)C`, the AC50 was “inactive”.
For `CC/C(=N/Nc1ccccc1)c1cnnc(SC)n1`, the AC50 was 25.1 µM (active).
For `O[C@@H](c1cc(C(F)(F)F)nc2c(Cl)cc(Cl)cc12)[C@@H]1CCCCN1`, the activity, negative = inhibition was -21% [at 11.4 µM] (inactive).
In the case of `Cc1nc2ccccc2n1CC(=O)N/N=C\C=C\c1ccccc1`, the AC50 is reported as “inactive”.
With `Cc1ccc(OCC(=O)NNC(=O)CCC(=O)NCc2ccccc2)cc1` the AC50 was “inactive”.
For `CC(C)c1ccc(-c2nnn(CCC(=O)O)n2)cc1`, the AC50 was “inactive”.
With `Cc1cnc(CNc2ncnc3ccc(-c4ccoc4)cc23)cn1` the AC50 was 15.8 µM (active).
For `C=CCc1cccc(C2Nc3ccccc3C(=O)N2O)c1O` (stereo unspecified), the AC50 was 20 µM (active).
For `CN1CCc2c(c3ccccc3n2C)C1`, the AC50 was “inactive”.
For `COc1cc2ccccc2cc1C(=O)Nc1ccc(S(=O)(=O)Nc2cc(C)on2)cc1`, the activity, negative = inhibition was 6.01% [at 11.4 µM] (inactive).
For `O=C(COC(=O)c1cccnc1Cl)c1ccccc1`, the AC50 was “inactive”.
In the case of `COCC(=O)N1CCC2(CC1)CN(Cc1cc(C(F)(F)F)cc(C(F)(F)F)c1)C2`, the AC50 is reported as “inactive”.
For `COc1ccccc1-c1cc(N(C)Cc2ccco2)ncn1`, the AC50 was “inactive”.
In the case of `O=C1CC[C@H](NC(=O)c2ccccc2)C(=O)N1`, the activity, negative = inhibition is reported as -12.3% [at 11.4 µM] (inactive).
`CCCC(=O)Nc1cc(-c2cn3cccnc3n2)ccc1OC` was tested, and the AC50 was “inactive”.
`COc1ccccc1N1CCN(CCCCNC(=O)c2ccc(-c3ccc(C(C)=O)cc3)cc2)CC1` was tested, and the AC50 was “inactive”.
With `O=C(O)c1ccccc1-c1ccccc1C(=O)Nc1ccc2c(c1)Cc1cc(F)ccc1-2` the activity, negative = inhibition was -16.4% [at 11.4 µM] (inactive).
With `COc1cccc(-c2nc(NCc3ccccc3)c3ccccc3n2)c1` the AC50 was 12.6 µM (active).
`CON1C(=O)C(=O)N(OC)C2CCCCC21` (stereo unspecified) was tested, and the AC50 was “inactive”.
For `COc1cccc([C@H]2Oc3ccc(OC)cc3/C(=N\OC[C@@H](O)[C@@H]3O[C@@H]4OC(C)(C)O[C@@H]4[C@H]3O)[C@@H]2O)c1`, the AC50 was 3.98 µM (active).
With `COC(=O)Nc1ccc2[nH]cc(CCNC(C)=O)c2c1` the AC50 was “inactive”.
With `CN1CCN(CCc2ccc(Cl)c(Cl)c2)CC1` the AC50 was “inactive”.
`COc1ccc(C(C(=O)NCc2ccccc2)N(Cc2cccs2)C(=O)c2cnccn2)cc1` (stereo unspecified) was tested, and the AC50 was 0.708 µM (active).
For `COCCn1c(=O)c(C)nc2cnc(N(C)C)nc21`, the AC50 was “inactive”.
With `Cc1nn(Cc2c(F)c(F)c(F)c(F)c2F)c(C)c1NC(=O)c1c(-c2ccccc2)nn(-c2ccccc2)c1C` the AC50 was 2.24 µM (active).
In the case of `COc1cccc(Nc2ncc(C(=O)O)c3ccccc23)c1`, the AC50 is reported as “inactive”.
In the case of `COCCn1c(=O)c(-c2ccc(OC)cc2)nc2cnc(N3CCNCC3)nc21`, the AC50 is reported as 15.8 µM (active).
In the case of `COc1ccc2[nH]cc(CCNc3ncncc3-c3ccc(C(=O)N(C)C)cc3)c2c1`, the AC50 is reported as 1 µM (active).
With `Cc1cc2nnc(SCC(=O)OC(C)C)n2c2ccccc12` the AC50 was “inactive”.
With `COC(=O)[C@@]1(Cc2ccccc2)[C@H]2c3cc(C(=O)N4CCCC4)n(Cc4cc(F)cc5c4OCOC5)c3C[C@H]2CN1C(=O)c1ccccc1` the AC50 was 3.98 µM (active).
